Source: PubChem BioAssay (NCATS)
Inconclusive results are not listed. A call without a number means that no potency is given here. Activity calls are given as the source filed them. The call rests on the fitted dose curve; in most records, active means well fitted inhibition curve with a large enough effect; inconclusive means small, poorly fitted or top-dose-only effect; inactive means flat fitted curve, though single readings scatter.

Assay: Cytometry Cell-Based qHTS for Inhibitors of the mTORC1 Signaling Pathway in MEF cells (AID 2668)
Conditions: mTORC1 pathway readout; series mostly up to 38.3 µM
From the text: NIH Molecular Libraries Probe Production Centers Network [MLPCN]
NIH Chemical Genomics Center [NCGC]
Assay Submitter (PI): Blenis, John; Hoffman, Greg; Harvard University
NCGC Assay Overview: The mammalian target of rapamycin (mTOR) is an intracellular serine/threonine kinase Aberrant regulation of mTOR signaling plays a causative role in a number of human diseases, including cancer, benign tumors such as lymphangioleiomyomatosis (LAM) and Tuberous Sclerosis Complex (TSC), and metabolic diseases such as diabetes and obesity. This project aims to identify inhibitors of ribosomal protein S6 (rpS6) phosphorylation. The phosphorylation of rpS6 is a key event downstream of mTOR activation. The assay uses a phospho-specific antibody of phospho-rpS6 to detect inhibitors of mTOR activation. Mutations in the Tsc1 and Tsc2 genes are the underlying genetic lesions responsible for TSC, causing constitutive activation of the mTORC1 pathway and leading to profound effects on cell metabolism. Aberrant metabolism in cancer has recently received significant attention as a target to develop therapeutic agents in the treatment of cancer.1 As Tsc2-/- cells have lost the ability to respond to energy and growth factor deprivation, these cells are unable to properly down regulate cellular biosynthetic processes in response to metabolic stress, and are thus extremely sensitive to glucose deprivation-induced death.2 A central goal of this project is to explore the unique cell survival and metabolic properties of cells with Tsc1 or Tsc2 by screening for compounds that selectively target the Tsc2-/- MEFs by screening both Tsc2-/- and WT MEF cell lines. We hope to better understand these aspects of TSC physiology in order to exploit them for therapeutic benefit.
NCGC Acumen Assay Protocol:
For quantitative high throughput analysis of mTORC1 signaling, we developed a cell-based assay for immuno-fluorescence based detection of rpS6 phosphorylation on the Acumen Explorer that will be used a platform for the primary small molecule screen. Mouse embryonic fibroblasts (MEFs) are cultured in 1536-well plates using DMEM + 10% FBS. Twenty-four hrs after plating, test compounds (solubilized in DMSO) are delivered and incubated with the cells for 24 hrs at 37 degree Celsius. Following the incubation, media with compound is aspirated and the cells are fixed in 4% paraformaldehyde (PFA) containing PBS + 0.2% TX-100. Next, PFA is aspirated, cells are washed two times with PBS plus 0.2% TX-100 and the cells are blocked for 1 hr at room temperature (blocking buffer: LiCOR Blocking Buffer plus 0.2% TX-100). This is followed by aspiration and staining with Alexa-488 conjugated-phospho-rpS6 Ser235/236 antibody for 2 hours at room temperature (Cell Signaling Technology # 4803, 1:50 dilution in blocking buffer). Cells are washed two times with PBS plus 0.2% TX-100, and stained with 10 uM propidium iodide (PI) for 20-25 minutes for cell number measurement (1:500 dilution of Hoescht staining is also added for IN Cell imaging). The plates are scanned on the Acumen Explorer laser scanning instrument (TTP Labtech) using the 488nm laser for simultaneous excitation of the Alexa-488 and PI. The fluorescence emission from the Alexa-488 conjugated rpS6 phospho-235/236 antibody staining is selected using a […] band pass filter. Fluorescence emission from the PI stain is selected using a 575-640 nm band pass filter. The normalized phospho-S6 staining is calculated as the ratio of the integrated Alexa 488 intensity divided by the integrated PI intensity for the single concentration rapamycin control (7.5 nM) and DMSO columns. […] Inhibition of the pathway is defined based on the normalized phospho-S6 intensity in rapamycin treated cells. […]
Potency means the concentration at half of the fitted maximal effect.

| SMILES | Potency |
| --- | --- |
| CC1=C(CC(=O)O)c2cc(F)ccc2/C1=C\c1ccc(S(C)(=O)=O)cc1 | inactive |
| CCN(CC)C(C)CN1c2ccccc2Sc2ccccc21 (configuration not stated) | inactive |
| COC(=O)C1=C(C)NC(C)=C(C(=O)OC)C1c1ccccc1[N+](=O)[O-] | inactive |
| CC1=C(CC(=O)O)c2cc(F)ccc2/C1=C\c1ccc(S(C)=O)cc1 (configuration not stated) | inactive |
| CCN(CC)CCOC(=O)C1(C2CCCCC2)CCCCC1 | inactive |
| OCCN1CCN(CCCN2c3ccccc3Sc3ccc(Cl)cc32)CC1 | 7.36 µM (active) |
| O=C1N=C(O)CN1/N=C/c1ccc(-c2ccc([N+](=O)[O-])cc2)o1 | inactive |
| N=c1c[n+](N2CCOCC2)[n-]o1 | inactive |
| Cc1cc(N)c2ccccc2[n+]1CCCCCCCCCC[n+]1c(C)cc(N)c2ccccc21 | 7.36 µM (active) |
| CCCn1cnc2c1c(=O)n(CCCCC(C)=O)c(=O)n2C | inactive |
| C=Cc1c(C)c2cc3[nH]c(cc4nc(cc5nc(cc1[nH]2)C(C)=C5CCC(=O)O)C(CCC(=O)O)=C4C)c(C)c3C=C | inactive |
| CCCCCCCCCCCCCCCC(=O)NCCO | inactive |
| C[C@](N)(Cc1ccc(O)cc1)C(=O)O | inactive |
| COCCOC(=O)C1=C(C)NC(C)=C(C(=O)OC/C=C/c2ccccc2)C1c1cccc([N+](=O)[O-])c1 (configuration not stated) | inactive |
| CC(C)C(=O)c1c(C(C)C)nn2ccccc12 | inactive |
| NC1CCN(c2cccc(Cl)n2)CC1 | inactive |
| CNCCCC1c2ccccc2C=Cc2ccccc21 | inactive |
| CC(CN(C)C)CN1c2ccccc2CCc2ccccc21 (configuration not stated) | inactive |
| CN(C)CC[C@@H](c1ccc(Cl)cc1)c1ccccn1 | inactive |

| SMILES | Potency |
| --- | --- |
| CNC(=O)Oc1ccc2c(c1)[C@]1(C)CCN(C)[C@@H]1N2C | inactive |
| C#CCN(C)Cc1ccccc1 | inactive |
| CCN(CC)CCNC(=O)c1cc(Cl)c(N)cc1OC | inactive |
| CC(C)(C(=O)O)c1ccc(C(O)CCCN2CCC(C(O)(c3ccccc3)c3ccccc3)CC2)cc1 (configuration not stated) | inactive |
| NC(=O)c1ncn([C@@H]2O[C@H](CO)[C@@H](O)[C@H]2O)n1 | inactive |
| CC(C)(C)[C@]1(O)CCN2C[C@H]3c4ccccc4CCc4cccc(c43)[C@@H]2C1 | 5.85 µM (active) |
| CN(C)CCOC(C)(c1ccccc1)c1ccccn1 (configuration not stated) | inactive |
| Nc1cc(=O)[nH]c(N)n1 | inactive |
| CC(C)(C)c1onc(OCP(=O)(O)O)c1CC(N)C(=O)O (configuration not stated) | inactive |
| Nc1ncnc2c1ncn2[C@@H]1O[C@H](CO)[C@@H](O)[C@H]1O | inactive |
| CC(=O)OCC(=O)[C@@]1(O)CC[C@H]2[C@@H]3CCC4=CC(=O)CC[C@]4(C)[C@H]3C(=O)C[C@@]21C | inactive |
| CNCC(O)c1ccc(O)c(O)c1 (configuration not stated) | inactive |
| CC(C)NC[C@H](O)c1ccc(O)c(O)c1 | inactive |
| CC1=C(/C=C/C(C)=C/C=C/C(C)=C/C(=O)O)C(C)(C)CCC1 | inactive |
| C[C@]12CC[C@@H]3c4ccc(O)cc4CC[C@H]3[C@@H]1CCC2=O | inactive |
| COc1ccc(Cl)cc1C(=O)NCCc1ccc(S(=O)(=O)NC(=O)NC2CCCCC2)cc1 | inactive |
| CC(C(O)c1ccc(O)cc1)N1CCC(Cc2ccccc2)CC1 (configuration not stated) | 11.7 µM (active) |
| NC(N)=NCCC[C@H](N)C(=O)O | inactive |
